Source: PubChem BioAssay AID778 (Sanford-Burnham Center for Chemical Genomics, 2007)
Screen size: about 96,000 compounds; about 20,000 (21%) were called active. Not all results are given here. Unmarked numbers belong to inactive results.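 The calls were made as follows: active = CYP2C19 inhibition above a set limit at 5 µM in the primary screen (cut at about 50% in these data); inactive = the rest.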 Residues, ends and D or L forms follow the SMILES beside them. *: point of attachment. Bz = O=C(c1ccccc1)*

The compounds below were run against Cytochrome P450 2C19 (Homo sapiens) (UniProt P33261) (assay: blockers of cytochrome P450 2C19 activity – biochemical, luminescence, ADME assay, primary screen (AID 778;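 also: plate controls were negative control wells for no effect and 2.5 mM tranylcypromine positive control for full effect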)). Details: CYP2C19 Supersomes, luciferin-H EGE luminescence, 30 min; at 5 µM; active compounds read high.
Cytochrome P450 2C19 (Homo sapiens), sequence (P33261 whole entry, looked up): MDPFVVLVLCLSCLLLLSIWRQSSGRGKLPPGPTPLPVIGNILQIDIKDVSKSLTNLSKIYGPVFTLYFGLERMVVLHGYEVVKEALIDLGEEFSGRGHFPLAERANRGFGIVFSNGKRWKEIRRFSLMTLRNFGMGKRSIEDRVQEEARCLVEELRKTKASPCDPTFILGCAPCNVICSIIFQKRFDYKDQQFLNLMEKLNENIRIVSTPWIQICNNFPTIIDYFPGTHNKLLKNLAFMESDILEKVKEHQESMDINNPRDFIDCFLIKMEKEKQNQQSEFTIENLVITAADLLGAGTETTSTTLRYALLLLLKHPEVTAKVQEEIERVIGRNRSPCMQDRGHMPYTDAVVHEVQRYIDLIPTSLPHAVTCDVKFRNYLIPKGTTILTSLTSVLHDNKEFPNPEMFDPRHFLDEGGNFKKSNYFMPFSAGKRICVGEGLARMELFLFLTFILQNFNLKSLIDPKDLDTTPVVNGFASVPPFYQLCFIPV
For COCc1nc2ccccc2n1Cc1ccccc1Br, the inhibition was 55.6% (active).
Compound CCCCN(CCCC)C(=O)CCS(=O)(=O)c1ccc2c(c1)n(C)c(=O)c(=O)n2C has an inhibition of 3.1%.
Compound COc1ccccc1N=C1SC(C)CN1C(=O)C1CCC1 (stereo unspecified) has an inhibition of -1.1%.
In the case of O=C(Nc1ccc2c(c1)nc1n2CCCCC1)c1cc(S(=O)(=O)N2CCOCC2)ccc1Cl, the inhibition is reported as 25.7%.
O=C(Nc1ccccc1)c1ccccc1NC(=O)C(F)(F)F gave an inhibition of 33.4%.
COc1cc(NS(=O)(=O)c2ccc(N=Cc3c(C)[nH]n(-c4ccccc4)c3=O)cc2)nc(OC)n1 gave an inhibition of -18%.
Cc1ccccc1NC(=O)c1ccccc1 showed an inhibition of -2%.
In the case of CS(=O)(=O)N(CC(O)Cn1c2ccccc2c2ccccc21)c1cccc2ccccc12 (stereo unspecified), the inhibition is reported as 77% (active).
For Cc1ccc(Cl)cc1NC(=O)COC(=O)C1CCCCC1, the inhibition was 32.1%.
O=C(Nc1c(Cl)cccc1Cl)C1CCC1 was tested, and the inhibition was -0.2%.
Cc1cc(NC(=O)c2cnn3cccnc23)n(-c2ccccc2)n1 gave an inhibition of 25%.
Work on CCSc1nnc(NC(=O)c2ccc(C)cc2)s1 yielded an inhibition of 25.5%.
With COc1c(C(=O)N2CCCC2)ccc2ccccc12 the inhibition was 53% (active).
In the case of CCCCC(=O)Nc1ccc2c(c1)C(=O)NC2=O, the inhibition is reported as -10.8%.
Cc1nc(CNS(=O)(=O)c2cccnc2)cs1 gave an inhibition of 19.3%.
In the case of Cc1ccc(Cn2nnc3c(=O)n(CC(=O)N4CCCCC4)cnc32)cc1, the inhibition is reported as 34%.
CC(=O)C1=C(O)C(=O)N(c2ccc(S(N)(=O)=O)cc2)C1c1ccccc1F (stereo unspecified) gave an inhibition of -8%.
In the case of S=C(NCc1ccc(Cl)cc1)NC12CC3CC(CC(C3)C1)C2, the inhibition is reported as 47.3%.
COc1ccc(N(CCC#N)S(=O)(=O)c2ccc(Cl)cc2)cc1 showed an inhibition of 49.6%.
For CCC(C)n1c(-c2cc(OC)c(OC)c(OC)c2)nc2nc3ccccc3nc21 (stereo unspecified), the inhibition was 92.6% (active).
C=CCn1c(C)cc(C(=O)CN2C(=O)c3ccccc3C2=O)c1C gave an inhibition of 2.9%.
Work on CC(=O)CCS(=O)(=O)c1ccc(C)c(C)c1 yielded an inhibition of 35.1%.
For Cc1cc(C)nc(SCc2ccccc2C#N)n1, the inhibition was 50.2% (active).
Work on O=C(NCc1cn2ccsc2n1)Nc1cccc(Cl)c1 yielded an inhibition of 13.3%.
Work on Cc1ccc(OCC(=O)Nc2ccc(-c3nnc(-c4ccco4)o3)cc2)cc1 yielded an inhibition of 44.4%.
O=C(Nc1cccc2c1CCCC2)C1CCN(C(=O)NC2CCCCC2)CC1 was tested, and the inhibition was 2.3%.
O=C(Cn1cncn1)N/N=C/c1c2ccccc2cc2ccccc12 was tested, and the inhibition was 80% (active).
For COC(=O)CN1C(=O)C(O)=C(C(C)=O)C1c1ccc([N+](=O)[O-])cc1 (stereo unspecified), the inhibition was -14.6%.
O=C(CN(CC1CCCO1)C(=O)CNS(=O)(=O)c1ccccc1)NCc1ccccc1 (stereo unspecified) gave an inhibition of 4.5%.
With O=S(=O)(O)c1nc2ccccc2n1Cc1ccc(Cl)cc1Cl the inhibition was 11.3%.
Work on CCOC(=O)N1CCC(NC(=O)c2cnn3ccccc23)CC1 yielded an inhibition of 5.9%.
COC(=O)CNC(=O)c1ccccc1F showed an inhibition of -5.1%.
O=C(NCC1CCCO1)c1ccc2ccccc2n1 (stereo unspecified) was tested, and the inhibition was -2.7%.
For CCc1cc2c(=O)c(-c3ccon3)c(N)oc2cc1OC, the inhibition was 1.3%.
With CCOC(=O)N1CCN(Cc2oc(CO)cc(=O)c2O)CC1 the inhibition was 5.4%.
Cc1ccccc1CSc1nnc(-c2cccnc2)n1N gave an inhibition of 28.5%.
For COC(=O)c1[nH]c2ccccc2c1NS(=O)(=O)c1ccc(OC)cc1OC, the inhibition was 89.7% (active).
For Cc1cc2c(c(=O)n1Cc1ccco1)C(c1ccccc1)C(C#N)=C(N)O2 (stereo unspecified), the inhibition was 21.9%.
Work on Cc1[nH]n(-c2cccc(Cl)c2)c(=O)c1/C=N/n1c(C)nc2ccccc2c1=O yielded an inhibition of 20.6%.
With C=C(Br)Cn1c(CCCC)nc2ccccc21 the inhibition was 63.8% (active).
CCc1ccc(-c2nnn(Cc3nn[nH]n3)n2)cc1 was tested, and the inhibition was 14.2%.
In the case of COC(=O)c1ccc(C2CC(=O)Nc3cc(OC)c(OC)cc32)cc1 (stereo unspecified), the inhibition is reported as 36.1%.
Work on Cc1cccc(C)c1NC(=O)CCS(=O)(=O)c1cccc2nsnc12 yielded an inhibition of 10.7%.
In the case of COc1ccc(C2N=C(N)N=C(N)N2c2ccccc2)cc1OC (stereo unspecified), the inhibition is reported as 57.2% (active).
For CCC(=O)NC(Nc1nc2ccc(C)cc2s1)(C(=O)OC)C(F)(F)F (stereo unspecified), the inhibition was 85.5% (active).
Compound Cc1ncn(C23CC4CC(CC(O)(C4)C2)C3)n1 has an inhibition of 3.7%.
Compound CC1(C)Cc2ccccc2-c2nnc(-c3cccc(O)c3)n21 has an inhibition of -16.2%.
In the case of O=C(CC1CCCCC1)Nc1c2c(nn1-c1ccc(F)cc1)CS(=O)(=O)C2, the inhibition is reported as 5%.
For CCc1c(C)sc(NC(=O)OC)c1C(=O)N1CCOCC1, the inhibition was -0.7%.
In the case of CCCn1nnnc1NC(=O)COc1ccc(Cl)cc1C, the inhibition is reported as 70.2% (active).
With CC(C)c1nc(N2CCOCC2)c(C#N)c2c1COC(C)(C)C2 the inhibition was 55.5% (active).
Compound CCN(CC)c1ccc2oc(=O)c(C)nc2c1 has an inhibition of 18.7%.
COc1ccccc1NC(=O)COc1ccc(C(=O)OCC(=O)N(C(C)C)C(C)C)cc1OC was tested, and the inhibition was 56.4% (active).
With N#Cc1nc(COc2ccc(-c3ccccc3)cc2)oc1NCc1cccnc1 the inhibition was 51.7% (active).
Compound O=C(Nc1ccc(Br)cc1)c1cccc(NC(=O)C2C3CC4OC(=O)C2C4C3)c1 (stereo unspecified) has an inhibition of 24.6%.
O=S(=O)(c1ccccc1)N(CC(O)CN1CCCCC1)c1ccccc1 (stereo unspecified) showed an inhibition of 17.7%.
Work on COc1cccc(-n2c(Cc3cc(=O)[nH]c(=O)[nH]3)nnc2SCC(=O)Nc2ccccc2)c1 yielded an inhibition of -8.7%.
In the case of CCC(C)Sc1nc2c(c(=O)[nH]c(=O)n2C)n1CC(O)COc1cccc2ccccc12 (stereo unspecified), the inhibition is reported as 14.5%.
Cc1ccc(NC(=O)C2CCCN(S(=O)(=O)c3c(C)noc3C)C2)c(C)c1 (stereo unspecified) was tested, and the inhibition was 11.2%.
O=C(Cn1cc(-c2nnnn2-c2ccc(Cl)cc2)c(=O)c2ccccc21)c1ccccc1 showed an inhibition of -16.7%.
In the case of CCOC(=O)C(=CNc1cccc(C)n1)C(=O)OCC, the inhibition is reported as 8.8%.
With C=C(C)COc1ccc(-c2n[nH]c(C)c2-c2ccccc2OC)c(O)c1 the inhibition was 43.5%.
With COc1ccc(/C(O)=C2/C(=O)C(=O)N(c3nc(C)c(C)s3)C2c2ccco2)cc1 (stereo unspecified) the inhibition was 58.8% (active).
For CCOc1cccc(-c2nn3c(-c4ccccn4)nnc3s2)c1, the inhibition was -1.6%.
With CC(C)NS(=O)(=O)c1ccc(CCC(=O)N2CCOCC2)cc1 the inhibition was 14.2%.
For O=C(CCCCCn1c(=O)[nH]c2ccccc2c1=O)NCCc1c[nH]c2ccccc12, the inhibition was 71.7% (active).
Work on CCOC(=O)CSc1nnc(NC(=O)c2cccc(S(=O)(=O)N3CCCC3)c2)s1 yielded an inhibition of 2.1%.
CCC12CN3CC(CC)(CN(C1)C31C(=O)N(C)c3ccc(C)cc31)C2=O (stereo unspecified) was tested, and the inhibition was 15.6%.
For CN1CCN(c2ccc([N+](=O)[O-])c(Sc3nc4ccccc4[nH]3)c2)CC1, the inhibition was 33.8%.
Compound CCOc1ccc(C(CC(=O)O)NC(=O)COc2ccccc2)cc1 (stereo unspecified) has an inhibition of -2.9%.
COc1cccc(-n2cc(C(=O)O)c3ccccc3c2=O)c1 was tested, and the inhibition was 1.5%.
Work on Cc1ccc2cc(C#N)c(SCC(=O)NCC3CCCO3)nc2c1C (stereo unspecified) yielded an inhibition of -2.3%.
With Fc1ccccc1C(c1nnnn1Cc1ccc2c(c1)OCO2)N1CCN(Cc2ccccc2)CC1 (stereo unspecified) the inhibition was 62.9% (active).
CCOC(=O)C1CCN(C(=O)Nc2ccc(Cl)cc2)CC1 was tested, and the inhibition was 63.1% (active).
Work on Cc1cccc2c1N(CC(=O)OC(C)C)C(=O)C2=O yielded an inhibition of 15.3%.
Work on COc1cc(OC)c(/C=N/NC(=O)c2ccc([N+](=O)[O-])cc2)cc1Br yielded an inhibition of -2.7%.
In the case of Cc1ccc(C)c(NS(=O)(=O)c2cc(Br)cnc2N)c1, the inhibition is reported as 61.5% (active).
Compound CC(C)Cc1cc(C(=O)Nc2cc(Br)ccc2O)no1 has an inhibition of -2.9%.
With Cc1cc(=O)oc2cc(NC(=O)C3CC(=O)N(Cc4ccccc4)C3)ccc12 (stereo unspecified) the inhibition was 52.5% (active).
Work on O=C(NC(Cc1ccccc1)C(=O)N1CCCC1C(=O)O)c1ccccc1 (stereo not drawn) (Bz-Phe-Pro-OH; configuration not given here) yielded an inhibition of -4.1%.
With CCOC(=O)N1CCC(Nc2c(NCCCN3CCN(CC)CC3)c(=O)c2=O)CC1 the inhibition was 4%.
For CCOC(=O)c1cccc(NC(=O)C2CCCN(S(=O)(=O)c3cnc[nH]3)C2)c1 (stereo unspecified), the inhibition was 58.5% (active).
Compound CCn1c(COc2ccccc2)nnc1SCC(=O)Nc1ccc2c(c1)OCCO2 has an inhibition of 18.3%.
Cn1c(=O)c2cn(-c3cccc4ccccc34)cc2n(C)c1=O showed an inhibition of 49.2%.
COc1ccc(C(=O)CSc2n[nH]c(N)n2)cc1 was tested, and the inhibition was 4.5%.
With COc1ccccc1-n1cnc2cc(NS(=O)(=O)c3ccccc3)ccc21 the inhibition was 64.8% (active).
In the case of O=C(CCN1C(=O)c2ccccc2C1=O)Nc1ccncc1, the inhibition is reported as 36.2%.
Work on COc1ccccc1NC(=O)CSc1nnc(Cn2nnc(-c3ccccc3)n2)n1-c1ccccc1 yielded an inhibition of 27.4%.
In the case of CCCCOCCCNC(=O)c1ccccc1OCC, the inhibition is reported as 48.3%.
In the case of Cc1c(C(=O)N2CCOCC2)[nH]c2ccc(OCc3ccccc3)cc12, the inhibition is reported as 43.3%.
With CCCC(=O)Nc1cc(OCC)c(NC(=O)NC2CCCCC2)cc1OCC the inhibition was 10.5%.
With NC(CSC12CC3CC(CC(C3)C1)C2)C(=O)O (stereo unspecified) the inhibition was 12.9%.
With O=S(=O)(N/N=C\c1cccn1-c1ccccc1)c1ccc2ccccc2c1 the inhibition was 49.7%.
With CC(N=Cc1nc(-c2ccccc2)oc1O)c1ccccc1 (stereo unspecified) the inhibition was 71.8% (active).
Compound O=C1c2ccccc2C(=O)N1CC1c2ccccc2CCN1S(=O)(=O)c1ccccc1 (stereo unspecified) has an inhibition of 36.9%.
For O=C(O)C1CCCN1S(=O)(=O)c1ccc2c(c1)CCC2 (stereo unspecified), the inhibition was -10.4%.
CN(C)/C=C/C(=O)c1ccccc1F was tested, and the inhibition was -7%.
CCOC(=O)C1CCCN(C(=O)c2sc3nc(C)nc(N4CCOCC4)c3c2C)C1 (stereo unspecified) gave an inhibition of -5%.
Work on COc1cccc(CN2C(=O)CCC2(C)C(=O)NC2CCCCCC2)c1 (stereo unspecified) yielded an inhibition of 8.6%.
CCN(CC(=O)NC(C)C)C(=O)CCNC(=O)c1ccc(Cl)cc1 gave an inhibition of 10.5%.
COc1ccc(CNC(=O)CCn2cccc2)cc1 showed an inhibition of 35%.
